According to the supplement of paper PMC6555819:

system: PPARa:RXRa (NR concentration 270 nM, RXRa partner concentration 90 nM); assay: PBM binding z-score (relative to random genomic background probes); higher = stronger binding; sequences stand for … in GC…GCGATTGACAGCGTAGAATGAAGG
In short: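 Antibodies against each partner of ligand-free nuclear receptor dimers (one per run) detected binding on custom Agilent 4×180K protein-binding microarrays after 1 h incubation. The double-stranded probes had 34-nt variable regions carrying direct-repeat seeds, single-nucleotide variants, half-site ablations and random human genomic background sequences. Binding z-scores, from regression-normalized fluorescence, use the random background probes as reference.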

Sequence | PBM binding z-score
CGTACAGGGTCAGCTAGGCCAGAGTAGGGACGGC | 4.22
ACCGAAAGGTCGAGGTGAGTATAGAGAAAGGGAA | 4.71
AATATTAGTTGACTTAGGGCAACCGATACGACGC | 0.162
ACTAGCAGGCCAAGGGTCACTCCAGATTAGTCCG | 4
ATCTCTAGGTAACAAAGTTCAGTGAATGCCGAAC | 2.12
TCTAGCAGGCCAGAGGGTCACTTAAGAGGTACGG | 2.4
TCTTGTAGATCATTAGAGGTTAAGAAAGTGCGCT | 1.77
GCTAGTAGTTGAAAGGGCAACCGAATGATTCTCG | 2.52
GCTCGGAGGACAAGGGCAGAGCTTTGTCCGTAGA | -0.451
AGAATGAGGTTAAGATCATGGAAACAGAATACAT | 3.44
AGTAGCAGGCCAAGTTTGGGTCACTCAAACAAAG | 1.47
TCGAGTAGGTTACCAATGGGGCATTAAGCTTTCT | 0.96
CCAACTAGGTCACGAAAGGTCAAAGTCGAATGAC | 6.63
AGAATGAGGTTACCAAAGATCAGGGAAACGCTTG | 3.65
ATCGAAAGGACGTGAGGTGAGTATACAGAAAGGC | -0.116
TCTAGTTGGACACGGAGGTCACACACGACGGGTA | 3.68
CTACCAAGGTGAACAAGGTCATTGATTACTATTC | 3.92
CGAACTAGGTCATTGACAGGACAGTGAGTAGTAA | 4.8
TCTTGTAGATCAACAGGAGGTTATGAAAGATCGA | 1.2
ACTTACGGGTCATCGAGGTTATAGCACGCGTATA | 5.8

Sequence | PBM binding z-score
GCTATCAGTTGAAAGGGCAACCGAATGATTCTCG | 1.99
CGAACGAGGGCATGAGTTGATAGCGAATGCCGAT | 1.51
TAGCCTAGGTCATGCGGGCCAGAATAGTGTCGGC | 3.93
GCTAGTTGGTCAGTAAAAGGTCACAAACCGGTCG | 4.53
CCTAGTTGGTCAAGGGCACACACGCTATAGGTAC | 0.682
ACAGACGGGTGAGTGAAGGTAACTCAGCTGGACG | 0.0344
CCTATTAGTTGACCATAAGGGCAACCTAAGCTCG | 0.846
GGAACGAGGGCAAGTTGATACCAGAGTTTGATGG | 1.58
CCTTACAGGTCACTCCAGGTTATAGCATCGGAGT | 4.75
TTACCAAGGTGAAGGTTGTTGATCCCTCTGTAGA | 1.61
TCAGATAGGTAAACAGGTGAAAGTCCGTAAGTTA | 2.07
AGAATGAGGTTGAGATCAGGGAAACAGAATACAT | 0.66
TCTCGGAGGACACGAAGGTCACAGCTTTCCAGAG | 3.64
TCTCGGAGGACACGAAGGTCAGATCTTTCCAGAG | 1.98
AGAACGAGGGCACGCGGAGTTGATAGCAGAGTAG | 2.58
CCTCAGAGGACAGAAGGTCAGAGCTGTCCGCTTT | 2.19
TCTCGGAGGACACGAAGGTTAGAGCTTTCCAGAG | 0.397
CGTTCAAGGTCAGAGAGGTCAGTGAATGCCGAGT | 5.27
CTTGCTAGGTCATGGTCAGCTAATCTACAGTATG | 3.61
CCTTACGGGTCTCGAGGTTATAGCACGACGAGCG | 1.15
